Marburg entry inh – Marburg virus entry inhibition | Marburg virus pseudotyped entry inhibition, cell reporter | Potency, µM (doses to about 37.8 µM), most hits filed as inhibitors | 1.8% of 300,000 active | AID 540276; calls by dose curve; tested in HEK293 cells
HCV inh – blocks hepatitis C virus. Huh7.5.1 HCVcc-Cre infection, luciferase reporter, 44 h. Potency, µM (highest dose often 41.8 µM), actives largely listed as inhibitors. 3.4% of 340,000 active. AID 651820; active = well fitted inhibition curve with a large enough effect; inconclusive = small, poorly fitted or top-dose-only effect, or another doubt; inactive = no such curve, though single readings can be large or run the other way
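Compounds are dispensed onto cells plated 4 h earlier at 1,000 per well, with HCVcc-Cre virus (about 0.5 moi) added next. Following 44 h of culture, luminescent signal is measured for 15 sec after 15 min with substrate at room temperature.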
Lassa entry inh – inhibitors of Lassa virus binding or cell entry; Potency, µM (highest dose often 37.9 µM), hits mostly inhibitors; AID 540256; 1.2% of 300,000 active; Lassa virus pseudotype entry inhibition, cell reporter; calls by dose curve; tested in HEK293 cells; note: nearly all actives have a fitted effect of over 50% in size
FMDV inh – antivirals against foot and mouth disease virus; FMDV antiviral cell-based qHTS; Potency, µM (doses to about 57.9 µM), hits mostly inhibitors; 1.2% of 410,000 active; AID 1159524; calls by dose curve; tested in HEK293T cells; note: read-out not given here; nearly all actives have a fitted effect of over 45% in size
SARS PLpro yeast – inhibitors of SARS-CoV papain-like protease in yeast | S. cerevisiae expressing SARS-CoV PLpro, growth rescue | Potency, µM (titrated, usually from 32.9 µM), usual class: activators | 0.19% of 330,000 active | AID 485353; calls by dose curve; note: nearly all actives have a fitted effect of over 55% in size
HCMV inh – blocks human cytomegalovirus replication | 4.5% of 410,000 active | activity change, negative = inhibition, % at 57.5 µM | HFF cells, HCMV-luciferase reporter, 72 h; stronger effect = lower value | AID 1259415; in the data active = activity change below about -60%; inconclusive = no clear call, values can overlap the other calls; inactive = above about -39%
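Luciferase read-out from HCMV-luciferase-infected HFFs (MOI 1 PFU/cell) 72 h post infection at 37C; compounds added after 16 h cell attachment; activity normalized between buffer-only basal and Salinomycin (10uM) inhibitor controls.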
Large screens that a line does not name were inactive; ! = not active in a repeat. Shown are actives, neighbours in structure and some others; about 8% of the full set was active somewhere.

CCN1CCN(C(=O)c2cnn(-c3ccc(F)cc3)c2-n2cccc2)CC1	none (no result: Marburg entry inh, HCV inh, SARS PLpro yeast)
Cc1ccc(N(Cc2cccs2)C(=O)C(C)Oc2ccc(Cl)c(C)c2)cc1 (centres undefined)	Marburg entry inh inconclusive, FMDV inh inconclusive (no result: HCV inh, SARS PLpro yeast)
CCc1ccc(NC(=O)CN2C(=O)C(c3ccc(Cl)cc3)=NC23CCCCC3)cc1	HCMV inh inconclusive (no result: HCV inh, SARS PLpro yeast)
COc1ccc(OC)c(-c2cc(C(=O)Nc3cnn(Cc4ccc(Cl)cc4Cl)c3)no2)c1	none (no result: HCV inh, SARS PLpro yeast)
O=C(NC(=S)Nc1ccc(CN2CCOCC2)cc1)c1ccc(-c2ccc(Cl)cc2)o1	FMDV inh inconclusive (no result: Marburg entry inh, Lassa entry inh)
Cc1cc2cc3c(cc2nc1SCC(=O)O)OCCO3	none
CC(C)Cn1c(N)c(C(=O)COC(=O)c2cnc(Cl)c(Cl)c2)c(=O)n(C)c1=O	HCV inh 16µM (no result: Marburg entry inh, Lassa entry inh)
Cn1c(NCc2ccccc2F)nc2ccccc21	Marburg entry inh inconclusive, Lassa entry inh inconclusive (no result: HCV inh, SARS PLpro yeast)
CCCC(c1nnnn1Cc1ccc(F)cc1)N1CCN(C)CC1 (centres undefined)	none
COc1ccc(NS(=O)(=O)c2cc(NC(=O)C3CC3)ccc2N2CCCCC2)cc1	Marburg entry inh inconclusive, HCV inh 11µM, Lassa entry inh inconclusive, HCMV inh -101
CCOC(=O)CC(NC(=O)Cn1nnc(-c2ccc(C(F)(F)F)cc2)n1)c1ccc(C)cc1 (centres undefined)	none (no result: HCV inh, SARS PLpro yeast)
CC(C)=CCCC1(C)C=Cc2c(O)c3c(c(CC=C(C)C)c2O1)OC12C(=CC4CC1C(C)(C)OC2(C/C=C(/C)C(=O)O)C4O)C3=O (centres undefined)	FMDV inh 10µM (no result: Marburg entry inh, HCV inh, Lassa entry inh, SARS PLpro yeast, HCMV inh)
N#Cc1ccsc1NC(=O)CCN1CCN(C(c2ccccc2)c2ccccc2)CC1	Marburg entry inh 10µM, HCV inh inconclusive, Lassa entry inh inconclusive
Cc1cc(C)cc(OCC(=O)NNC(=S)NC(=O)C2CC2)c1	Marburg entry inh inconclusive, FMDV inh inconclusive, HCMV inh -80
COc1ccc(Cn2nnnc2C(c2ccccc2)N2CCN(C3CCCC3)CC2)cc1 (centres undefined)	Marburg entry inh 7.1µM!, HCV inh inconclusive
CCOC(=O)Cn1c(=O)c2c(nc(N3CCOCC3)n2Cc2ccccc2)n(C)c1=O	Marburg entry inh inconclusive (no result: HCV inh, SARS PLpro yeast)
O=C(C(=O)c1ccc(O)c(O)c1)c1ccc(O)c(O)c1	none (no result: SARS PLpro yeast)
COc1ccc(-c2noc(CSc3nc(N)cc(=O)[nH]3)n2)cc1OC	FMDV inh inconclusive (no result: Marburg entry inh, HCV inh, SARS PLpro yeast)
Cc1cc(C)c(S(=O)(=O)N2CCN(C(=O)CC(C)n3nc(C)nc3C)CC2)c(C)c1 (centres undefined)	HCMV inh -74 (no result: Marburg entry inh, HCV inh, Lassa entry inh, SARS PLpro yeast)
COc1ccc(-c2cc(C(F)(F)F)n3nc(C(=O)N4CCCCC4)cc3n2)cc1	Marburg entry inh inconclusive, HCV inh 11µM, HCMV inh inconclusive (no result: FMDV inh)
CC(C)[C@H](NC(=O)[C@H]1N2C(=O)c3ccccc3C2SC1(C)C)C(=O)NCc1ccco1 (some centres undefined)	HCMV inh active (no result: Marburg entry inh, Lassa entry inh)
O=C(Nc1ccc2c(c1)CCC2)c1ccc(F)c(S(=O)(=O)N2CCOCC2)c1	Marburg entry inh inconclusive, HCV inh 16µM, Lassa entry inh inconclusive, HCMV inh inconclusive
O=C(NC(=S)Nc1ccc(CN2CCOCC2)cc1)c1ccc(-c2cccc(Cl)c2)o1	HCV inh 14µM, FMDV inh 35µM, HCMV inh inconclusive (no result: Marburg entry inh, Lassa entry inh)
O=C(Nc1ccc(F)cc1F)Nc1csc2ccccc12	Marburg entry inh inconclusive, HCV inh inconclusive, Lassa entry inh inconclusive
COc1ccc(-n2nnnc2C2CCN(S(=O)(=O)c3ccc(NC(C)=O)cc3)CC2)cc1	FMDV inh inconclusive, HCMV inh inconclusive (no result: HCV inh, SARS PLpro yeast)
O=C(NCCCn1ccnc1)c1cc(-c2ccc(Cl)cc2)nc2ccccc12	HCV inh 11µM
O=C(C[C@H]1C(=O)N(Cc2ccccc2)C[C@@H]1Cc1ccccc1)Nc1ccccc1	Lassa entry inh 16µM (no result: Marburg entry inh)
CC(=O)c1cccc(NC(=O)Nc2sc3nc4n(c(=O)c3c2C)CCC(C)CC4)c1 (centres undefined)	none (no result: HCV inh, Lassa entry inh, SARS PLpro yeast)
O=C(CNC(=S)N(Cc1ccccc1)Cc1ccccc1F)NCc1ccccc1	Marburg entry inh inconclusive, Lassa entry inh inconclusive, HCMV inh inconclusive
Cc1cc(C)cc(NC(=O)Cn2nnc(C(=O)NCc3ccccc3Cl)c2N)c1	Lassa entry inh inconclusive, HCMV inh -79!
O=C(/C=C\c1ccc(O)cc1)c1ccc(O)cc1O	Marburg entry inh 10µM (no result: HCV inh, Lassa entry inh, FMDV inh, SARS PLpro yeast, HCMV inh)
COC(=O)c1cc(COC(=O)c2ccc(OC)c(S(=O)(=O)N3CCCC3)c2)oc1C	Marburg entry inh inconclusive, HCV inh 15.8µM
CCN1CCN(c2ncc3c(n2)CCN(Cc2ccccc2C)C3)CC1	none (no result: Marburg entry inh, HCV inh, SARS PLpro yeast)
CC(=O)Nc1ccc(C(=O)CCl)cc1	FMDV inh 28µM (no result: Lassa entry inh)
CCc1ccc2nc(SCC(=O)N3CCCCC3)c(C#N)cc2c1	Marburg entry inh inconclusive, HCV inh inconclusive, Lassa entry inh inconclusive (no result: SARS PLpro yeast)
CC1=C(C(=O)OC2CCCCCC2)C(c2ccc(Cl)cc2Cl)CC(=O)N1 (centres undefined)	none (no result: HCV inh, SARS PLpro yeast)
CC(=O)Nc1ccc(-c2csc(NC(=O)C3CCN(S(=O)(=O)c4cccs4)CC3)n2)cc1	Marburg entry inh inconclusive, HCV inh inconclusive, Lassa entry inh inconclusive, FMDV inh inconclusive, HCMV inh -69
O=C(CCl)NN=C(c1ccccc1)c1ccccc1	FMDV inh 25µM, HCMV inh inconclusive
O=C(Nc1ccc(CN2CCOCC2)cc1)c1ccc(Cl)cc1Cl	HCV inh 10µM (no result: Marburg entry inh, Lassa entry inh)
Cc1ccc(C(CNS(=O)(=O)c2ccc(Br)cc2)N2CCN(C)CC2)cc1 (centres undefined)	Marburg entry inh inconclusive, HCV inh 8.9µM
Clc1ccc(-c2cccc3nccn23)c(Cl)c1	none (no result: Marburg entry inh, HCV inh, Lassa entry inh, SARS PLpro yeast)
NC(=S)N/N=C/c1cccc(/C=N/NC(N)=S)c1	none
Cc1ccc(-n2ncc(C(=O)NCCN3CCCC3)c2C2CCN(C(=O)OC(C)(C)C)CC2)cc1C	Lassa entry inh inconclusive (no result: Marburg entry inh, HCV inh, SARS PLpro yeast)
CN(CC(=O)NCC1CCCCC1)S(=O)(=O)c1ccc(F)cc1	HCMV inh -63
CCCCCN1N=C(C)CC1=O	Lassa entry inh 2µM
O=C(Nc1ccccc1N1CCCCC1)c1ccc(F)c(S(=O)(=O)N2CCOCC2)c1	HCV inh 10µM
COc1ccccc1N=c1sc2ccccc2n1C	HCV inh 1.8µM (no result: FMDV inh)
COc1ccc(C(c2nnnn2Cc2ccccc2)N2CCN(c3nc4ccccc4s3)CC2)cc1 (centres undefined)	Marburg entry inh inconclusive, HCV inh inconclusive, Lassa entry inh 11µM
COc1ccccc1C(=O)Nc1nc2n(n1)C(c1ccc(F)cc1)C=C(c1ccc(Cl)cc1)N2 (centres undefined)	none (no result: HCV inh, SARS PLpro yeast)
CC1CC[C@@]2(OC1)OC1C(O)C3C4CC[C@H]5CC(O[C@@H]6O[C@@H](CO)[C@H](OC7OC(CO)C(O)C(OC8OCC(O)C(O)[C@H]8O)[C@@H]7O[C@@H]7OC(CO)[C@H](O)[C@@H](O[C@@H]8OC(CO)C(O)C(O)C8O)C7O)C(O)C6O)C(O)C[C@]5(C)C4CC[C@]3(C)C1C2C (some centres undefined)	FMDV inh 35µM (no result: Marburg entry inh, HCV inh, Lassa entry inh, SARS PLpro yeast, HCMV inh)
NC(=O)Cn1c(=O)n(CCCCCC(=O)NCc2ccccc2Cl)c(=O)c2sccc21	none (no result: HCV inh, SARS PLpro yeast)
O=C1CS(=O)(=O)C2(C(=O)N(Cc3ccccc3)c3ccccc32)N1c1ccccc1 (centres undefined)	none (no result: Marburg entry inh, HCV inh, SARS PLpro yeast)
Cc1ccc(NC(=O)Cn2c(=O)nc(-c3ccccc3F)c3cc(Cl)ccc32)c(Br)c1	Lassa entry inh inconclusive, HCMV inh inconclusive (no result: HCV inh, SARS PLpro yeast)
CCCCCC(=O)N/N=C/c1ccc([N+](=O)[O-])o1	Marburg entry inh inconclusive, HCV inh inconclusive, Lassa entry inh inconclusive
